# Compound activity: PubChem, National Center for Advancing Translational Sciences (NCATS)
# Shown are actives, neighbours in structure and some others; about 18% of the full set was active somewhere.
# TDP1 cell noCPT: qHTS for Inhibitors of human tyrosyl-DNA phosphodiesterase 1 (TDP1): qHTS in cells in absence of CPT. DT40 Tdp1-/- hTDP1 cells, no CPT, ATP luminescence, 48 h. Potency, µM (top dose mostly 46.2 µM), inactives show top-dose activity change, negative = growth inhibition, most hits filed as inhibitors. 420,000 tested, 15% active; further: potency means the concentration at half of the fitted maximal effect; nearly all actives have a fitted effect of over 55% in size
#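 Readout: luminescence from CellTiter-Glo after 30 min in the dark at RT. Cells: DT40 Tdp1-/- with stable hTDP1, 400/well. Exposure: compounds alone, ≥48 hr, 37 °C.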
# CtBP-E1A inh: CtBP/E1A binding inhibition; AID 651724; activity change, % (test concentration not listed); AlphaScreen GST-E1A/His-CtBP binding, 1536-well; stronger effect = lower value; 340,000 tested, 0.49% active; in the data active means activity change below about -65%; inconclusive means mostly about -30% to -63%
#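 AlphaScreen with 125 nM GST-E1A and 125 nM His-CtBP (5X stocks) in Tris pH 8.0, 300 mM NaCl, BSA, Tween 20, TCEP. Compounds preincubated 2 h at 37 deg C, then glutathione donor/nickel acceptor beads added for 1 h at 37 deg C in dark.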
# IL1B secr inh: inflammasome signaling inhibition, IL-1 beta readout; THP-1 LPS/ATP IL-1B secretion, AlphaLISA, 16 h; stronger effect = lower value; activity change, % at 57.5 µM; 360,000 tested, 4.7% active; AID 743279; in the data active means activity change below about -50%; inconclusive means mostly about -30% to -49%
#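 Secreted IL-1B measured by AlphaLISA bead assay after 16 h compound exposure of THP-1 cells; compounds (final up to 57.5 uM) added 1 h before LPS (250 ng/mL) and ATP (1.25 mM) stimulation; lower signal means less secretion.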
# TDP1 block: inhibitors of human tyrosyl-DNA phosphodiesterase TDP1; 350,000 tested, 0.28% active; Q9NUW8; Potency, µM (series often up to 130 µM), for the others: top-dose activity change, negative = inhibition, usual class: inhibitors; recombinant TDP1, AlphaScreen DNA substrate cleavage; further: potency means the concentration at half of the fitted maximal effect; nearly all actives have a fitted effect of over 40% in size
# Target sequence (Q9NUW8 whole entry, looked up): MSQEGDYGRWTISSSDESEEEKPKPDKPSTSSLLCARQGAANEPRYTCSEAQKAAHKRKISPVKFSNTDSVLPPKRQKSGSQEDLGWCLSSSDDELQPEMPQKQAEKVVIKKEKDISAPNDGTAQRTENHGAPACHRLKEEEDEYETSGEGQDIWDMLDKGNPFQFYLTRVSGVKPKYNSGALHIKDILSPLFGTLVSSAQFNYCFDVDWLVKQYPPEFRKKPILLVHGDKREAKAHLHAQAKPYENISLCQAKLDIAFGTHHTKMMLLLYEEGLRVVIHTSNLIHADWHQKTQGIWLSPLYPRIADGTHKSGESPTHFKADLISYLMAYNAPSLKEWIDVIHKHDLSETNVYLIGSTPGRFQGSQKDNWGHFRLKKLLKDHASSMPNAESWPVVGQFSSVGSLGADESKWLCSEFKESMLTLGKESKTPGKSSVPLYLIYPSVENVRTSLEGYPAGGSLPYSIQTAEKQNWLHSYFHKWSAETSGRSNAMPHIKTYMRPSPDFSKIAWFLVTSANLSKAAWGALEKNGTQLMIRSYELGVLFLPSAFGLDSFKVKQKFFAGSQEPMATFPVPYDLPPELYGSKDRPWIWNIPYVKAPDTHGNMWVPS
#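 Enzyme-compound mixtures sat 15 min at room temperature, followed by a 5 min reaction with 15 nM final substrate and 10 min with AlphaScreen beads. Recombinant human Tdp1 was used at 1 nM final.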
# Six1-Eya2 blk: Six1/Eya2 interaction inhibition; 360,000 tested, 0.56% active; AID 651725; activity change, % (concentration not given with the values); Q15475+O00167; AlphaScreen GST-Six1/His-Eya2 binding, biochemical; stronger effect = lower value; in the data active means activity change below about -65%; inconclusive means mostly about -30% to -63%
#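 Compounds are tested against tagged Six1 and Eya2 proteins bridged by glutathione donor and nickel acceptor beads; after a one-hour incubation at 37 °C without light, AlphaScreen emission is recorded.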
# TDP1 cell CPT: DT40-hTDP1 cell growth loss with CPT; chicken DT40 Tdp1-/-;hTDP1 cells + 20 nM CPT, ATP luminescence, 48 h; Potency, µM (titrated, usually from 46.2 µM), without a hit: at the highest dose activity change, negative = growth inhibition, hits mostly inhibitors; 420,000 tested, 12% active; further: potency means the concentration at half of the fitted maximal effect; nearly all actives have a fitted effect of over 55% in size
#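 Chicken DT40 Tdp1-/- cells complemented with human TDP1, 400 cells/well, exposed to compounds plus 20 nM camptothecin for at least 48 h at 37 C; viability read as ATP content by CellTiter-Glo luminescence.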
# An asterisk follows results filed as active; ? = inconclusive; . = no result shown; [ ] = remark or other dose. Unless noted, the call rests on the fitted dose curve; in most records, active means well fitted curve in the direction sought with a large enough effect; inconclusive means small, poorly fitted or top-dose-only effect, or another doubt; inactive means no such curve, though single readings can be large; an effect the other way counts as inactive or inconclusive. On the % scale 0 is the no-effect control and ±100 the full control effect.
SMILES,TDP1 cell noCPT,CtBP-E1A inh,IL1B secr inh,TDP1 block,Six1-Eya2 blk,TDP1 cell CPT
O=C(COC(=O)/C=C/c1ccc(Br)o1)NC1CCCCC1,-7%,-10,10,.,-5,1%
OCCNCC(O)Cn1c2ccccc2c2ccccc21 (centres undefined),6%,9,-5,-8%,9,-13%
COc1ccc(NC(=O)[C@@H](NC(=O)c2ccccc2)C(C)C)cc1S(=O)(=O)N1CCCCC1,?,-3,7,6%,-2,?
CN(CCc1ccccc1)C(C(=O)c1ccc2c(c1)OCO2)c1nnnn1-c1ccccc1NC(=O)OC(C)(C)C (centres undefined),16µM*,-14,21,.,-6,15µM*
CCNC1=C(Cl)C(=O)c2ccccc2C1=O,23µM*,?,15,6%,?,18µM*
COc1ccc(NC(=S)NCc2ccc3c(c2)cc(C)n3C)cc1,?,-6,-9,0%,?,18µM*
COC(=O)CCCC(=O)N1CCCC(C(=O)c2ccc(-c3ccccc3)cc2)C1 (centres undefined),?,.,9,.,-13,?
CCOC(=O)c1ccc2c(c1)nc(SCC(=O)N1CCOCC1)n2CC,-20%,2,-11,8%,-7,12%
C=CCNC(=O)COc1cc(C)ccc1C,?,4,-4,-1%,6,-22%
OC(COCC(F)(F)C(F)(F)C(F)(F)C(F)F)Cn1c2ccccc2c2ccccc21 (centres undefined),8.2µM*,7,-103*,4%,10,13µM*
CCN(CC)CCCNC(=O)c1cc2nc3c(c(C(F)(F)F)n2n1)CCc1ccccc1-3,?,-10,?,0%,-12,?
COc1ccc(CC(NC(C)=O)C(=O)NC2CCN(C(=O)NCc3ccccc3)CC2)cc1OC (centres undefined),-11%,5,0,-6%,7,-13%
COc1ncc(-c2ccc(N3C(c4ccsc4)=Cc4ccc(F)cc4C3CC(=O)c3ccco3)cc2)cn1 (centres undefined),?,2,14,.,0,?
Cc1ccc2c(c1)NC(=O)C(CC(=O)Nc1ccc(CN3CCC(C)CC3)cc1)O2 (centres undefined),?,-2,-21,2%,0,?
O=C(CCNC(=O)c1ccc([N+](=O)[O-])cc1)NCCc1ccccc1,?,2,-57*,.,-2,?
Cn1c(SCCOc2ccc(F)cc2)nnc1-c1ccncc1,3%,-15,-25,-1%,-6,-12%
COc1ccc(S(=O)(=O)N2CC(C)OC(C)C2)cc1C(=O)N1CCCCC1 (centres undefined),?,4,15,0%,0,?
COc1ccc(CCn2c(=O)[nH]c3cc(C(=O)NCCCN4CCOCC4)ccc3c2=O)cc1OC,-25%,0,21,.,4,?
CCOc1cccc(C(=O)NC(=S)Nc2ccc(N3CCN(CC)CC3)cc2)c1,23µM*,-1,?,11%,-14,?
O=C(Nc1ncc([N+](=O)[O-])s1)c1cccs1,10µM*,4,9,1%,1,18µM*
O=C(Cn1nnc(-c2cccc(C(F)(F)F)c2)n1)NC(=O)NCc1ccco1,-8%,0,0,5%,1,1%
COc1cccc(CNC(=O)c2ccc3c(c2)c(C)c(C)n3Cc2ccccc2)c1,18µM*,.,.,8%,.,16µM*
C[C@@H]1CCCCO[C@H](CN(C)Cc2ccc3c(c2)OCO3)[C@H](C)CN([C@@H](C)CO)C(=O)c2cc(NC(=O)c3ccccc3)ccc2O1,21µM*,-3,-14,.,46,26µM*
O=C(c1ccc2c(c1)OCCO2)C1CCN(C(=O)c2ccc(F)c(F)c2)CC1,16µM*,-3,-14,0%,-1,?
CC1=C(/C=C/C(C)=C/C=C/C(C)=C/C(=O)O)C(C)(C)CCC1,?,2,51,-8%,14,?
SMILES,TDP1 cell noCPT,CtBP-E1A inh,IL1B secr inh,TDP1 block,Six1-Eya2 blk,TDP1 cell CPT
CC(C)NC(=O)c1sc2ncccc2c1-n1cccc1,2.6µM*,.,.,4%,.,?
O=C(NC1=NCCS1)c1cc(-c2ccc(F)cc2)nc2ccccc12,?,-4,-73*,3%,-3,?
S=c1[nH]cnc2scc(-c3ccccc3)c12,23µM*,1,13,8%,-4,?
COc1ccc(C2C(Oc3ccccc3)C(=O)N2c2ccc(C)c(C)c2)cc1OC (centres undefined),?,-2,-4,.,-10,?
O=C(c1cnn2c(C(F)F)cc(-c3ccccc3)nc12)N1CCCCC1c1cccnc1 (centres undefined),?,-8,-8,3%,1,15µM*
Cc1sc(NC(=O)c2ccco2)c(CN2CCN(Cc3ccccc3)CC2)c1C,12µM*,-16,-80*,11%,-18,12µM*
C=CCn1c(SCC(=O)NC2(C#N)CCCCC2)nnc1-c1ccncc1,-7%,9,-3,3%,-8,2%
O=C(c1ccccc1)c1ccccc1C(=O)N1CCN(C(=O)c2ccccc2)CC1,?,6,0,1%,4,?
CN(Cc1ccc(Cl)c(Cl)c1)C(c1cc2ccccc2o1)c1nnnn1C(C)(C)C (centres undefined),21µM*,-2,0,.,-7,?
O=C(CCl)Nc1ccc(N2CCCCCC2)cc1,8.2µM*,-13,-98*,-3%,-17,5.2µM*
CCOC(=O)C(/C(C)=N/NC(=O)c1ccccc1[N+](=O)[O-])C(C)C (centres undefined),-8%,-25,5,7%,0,-18%
CC(/C=N/n1c(-c2n[nH]c3c2CCC3)n[nH]c1=S)=C\c1ccco1,2%,-3,34,1%,-1,7%
CC(=O)c1ccc(S(=O)(=O)N2CCN(CCOc3ccccc3)CC2)cc1,?,2,13,1%,-3,?
COc1ccc(N(CC(=O)NCCc2cccc(C)c2)S(=O)(=O)c2c(C)noc2C)cc1,18µM*,.,-16,5%,-2,?
CCN1C(=O)[C@H]2[C@@H](c3ccc(C(F)(F)F)cc3)N[C@]3(CCCN(Cc4ccc(OC)cc4)C3=O)[C@H]2C1=O,10µM*,-19,3,.,7,21µM*
CN(C)C(=O)c1cc2c(c(-c3cccc(-c4ccccc4F)c3)n1)[C@@H](CCO)N(S(C)(=O)=O)C2,-12%,1,11,.,-3,-10%
O=S(c1ccccc1)C(c1ccccc1)c1ccccc1 (centres undefined),?,2,8,.,2,?
Cc1ccccc1Cn1c(=O)n(CC2CCC(C(=O)NCCc3ccccc3)CC2)c(=O)c2ccccc21 (centres undefined),29µM*,9,30,1%,8,21µM*
CCOC(=O)C(C(C)=O)C(c1ccc(OCCC(C)C)cc1)C(C(C)=O)C(=O)OCC (centres undefined),16µM*,1,-3,-2%,2,?
